High-throughput results (PubChem BioAssay)
Pf growth 96h: P. falciparum growth inhibition at 96 hours | Potency, µM (top dose mostly 28.7 µM), most hits filed as inhibitors | P. falciparum luciferase reporter growth, 96 h | 320,000 compounds, 6.9% hits
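Plates of compound plus infected erythrocytes (2% hematocrit, 0.05% parasitemia final) incubate 96 hours, 37 C, 5% CO2. Detection reagent added; reduced luminescence from the parasites' luciferase reporter flags inhibition.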
LmPK inh: LmPK (Leishmania mexicana) enzyme inhibition | 290,000 compounds, 0.37% hits | purified LmPK, Kinase-Glo ATP luminescence, 1 h | Potency, µM (top dose mostly 57.5 µM), hits mostly inhibitors | Q27686
Target sequence (Q27686 whole entry, looked up): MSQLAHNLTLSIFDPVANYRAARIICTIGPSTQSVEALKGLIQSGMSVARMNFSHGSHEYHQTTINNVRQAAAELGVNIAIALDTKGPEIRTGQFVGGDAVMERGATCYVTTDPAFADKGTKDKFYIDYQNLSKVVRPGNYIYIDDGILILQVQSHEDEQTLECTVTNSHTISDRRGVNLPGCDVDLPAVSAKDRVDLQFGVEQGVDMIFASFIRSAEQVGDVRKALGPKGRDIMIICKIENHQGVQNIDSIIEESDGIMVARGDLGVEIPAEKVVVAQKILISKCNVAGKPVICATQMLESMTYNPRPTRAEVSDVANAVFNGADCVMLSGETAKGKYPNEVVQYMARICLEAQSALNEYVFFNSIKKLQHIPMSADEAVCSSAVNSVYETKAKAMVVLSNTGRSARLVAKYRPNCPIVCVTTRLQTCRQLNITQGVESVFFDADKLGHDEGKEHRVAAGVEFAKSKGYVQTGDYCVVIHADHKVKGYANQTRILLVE
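Kinase-Glo luminescence read after 1 h RT reaction of 0.1 nM LmPK with 0.5 mM PEP and 0.1 mM ADP. Activity scaled between uninhibited and enzyme-free controls.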
Shiga inhibitor: inhibitors of Shiga toxin in Vero cells | 290,000 compounds, 9.2% hits | inhibition, % at 38.7 µM | Vero cells, Shiga toxin protein synthesis inhibition reporter; in the data active = inhibition mostly above about 28%, no sharp cut-off; inactive = mostly below about 43%
Pf growth 48h: P. falciparum growth inhibition at 48 hours (one generation) | P. falciparum luciferase growth in erythrocytes, 48 h | Potency, µM (highest dose often 28.7 µM), usual class: inhibitors | 310,000 compounds, 5.9% hits | AID 504832
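A one-generation exposure of luciferase-tagged malaria parasites in RPMI 1640/Albumax erythrocyte culture, 37 C and 5% CO2. Inhibition is inferred from decreased luminescence after adding detection reagent.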
CHX counter: counter-screen hit for Shiga toxin inhibitors, cycloheximide. 300,000 compounds, 12% hits. cell reporter, cycloheximide protein synthesis inhibition counterscreen. max response, %; in the data active = max response mostly above about 13%, no sharp cut-off; inactive = mostly below about 14%; also: read at 38.3 µM for the half of the compounds with a filed dose
A number is an active result; n = inactive; u = inconclusive; x = no result given; [ ] = remark or other dose. Most compounds without a hit are left out; they make up all but 22% or so of the library. Unless noted, calls follow the shape of the dose curve; as a rule, active = well fitted inhibition curve with a large enough effect; inconclusive = small, poorly fitted or top-dose-only effect, or another doubt; inactive = no such curve, though single readings can be large or run the other way.

SMILES | Pf growth 96h | LmPK inh | Shiga inhibitor | Pf growth 48h | CHX counter
CCc1ccc([C@@H]2CC=C(C(=O)O)[C@H](c3cccc(Cl)c3)N2S(=O)(=O)c2ccc(C)cc2)cc1 | n | x | x | n | x
CCOC(=O)COc1ccc2c(c1)c(C(=O)OCC)c(C)n2CC | n | n | n | n | n
O=C(NCC(=O)N(CC1CCCO1)C1(C(=O)NC2CCCCC2)CCCCC1)c1ccccc1 (centres undefined) | u | n | n | x | n
Cc1ccc(Sc2ncccc2[N+](=O)[O-])cc1 | n | n | n | x | n
CCOC(=O)C(=O)Nc1nccs1 | n | n | n | n | n
O=C(Nc1ccccc1-c1ccccc1)C1CCC1 | n | n | n | n[1.15 µM] | 26.3
Cc1ccc(OC(F)F)c(NC(=O)Nc2ccc3c(c2)OCO3)c1 | n | n | n | n | n
CC(=O)Nc1sc2c(c1C(c1ccccn1)N1CCCC1)CCCC2 (centres undefined) | 10µM | n | n | 9.3µM | n
CCc1ccc(OCc2nnc(SCC(=O)Nc3cccc(C(=O)N4CCOCC4)c3)o2)cc1 | u | n | n | n | n
S=c1[nH]nc(-c2ccc(Cl)cc2)n1-c1ccc2c(c1)OCCO2 | u | u | n | n | n
Cc1cc(-c2ccc(C)c(S(=O)(=O)NCCc3ccc(S(N)(=O)=O)cc3)c2)on1 | n | n | n | n | n
CCOc1ccc(-c2c(C(=O)N/N=C/C3CC=CCC3)nnn2-c2nonc2N)cc1 (centres undefined) | u | n | n | n | n
Cc1ccc(C(=O)COC(=O)CN2C(=O)C3C4CCC(C4)C3C2=O)cc1C (centres undefined) | n | n | n | n | 12
CC(C)c1ccc(NC(=O)C2CCC(CNC(=O)[C@@H]3Cc4ccccc4CN3)CC2)cc1 (some centres undefined) | n | n | n | u | 15.1
COc1ccc(OC)c(NC(=O)CCC(=O)Nc2nnc(C(C)C)s2)c1 | n | n | n | n | n
CCOc1ccc(NC(=O)Cc2ccccc2)c([N+](=O)[O-])c1 | u | n | n | n | n
COc1cccc(Nc2ccc(C(=O)O)cc2N)c1 | u | n | 73.6 | n | 61.9
NC(=O)c1c(NC(=O)c2cccnc2)sc2c1CCCC2 | u | n | 72.6 | n | n
CC(=O)N1c2ccc(S(=O)(=O)NCc3ccco3)cc2CC1C (centres undefined) | n | n | n | n | n
COCCN(C(=O)CCSc1ccc(F)cc1)c1c(N)n(Cc2ccccc2)c(=O)[nH]c1=O | 13.1µM | x | x | u | x
C=CCNCc1cccn1-c1sc2c(c1C#N)CCCC2 | n | n | n | n | n
Cn1c(SCC(=O)Nc2cccnc2)nnc1-c1ccccc1F | n | n | n | n | n
CN(CC(=O)NCCc1ccccc1)S(=O)(=O)c1cccs1 | n | n | n | n | n
O=c1[nH][nH]c(-c2ccccc2)c1C=Nc1ccc(OC(F)(F)F)cc1 | u | n | n | n | n
Cc1cccc2c1N(CCCOc1ccccc1)C(=O)C2=O | n | n | n | n | n
SMILES | Pf growth 96h | LmPK inh | Shiga inhibitor | Pf growth 48h | CHX counter
O=C(Cc1c(F)cccc1Cl)NNC(=O)Nc1ccc2c(c1)OCO2 | n | n | n | n | n
NS(=O)(=O)c1ccc(CNC(=O)Cc2c(F)cccc2Cl)cc1 | u | n | n | n | n
COc1cc(C2=NOC(C(=O)NCc3ccco3)C2)cc(OC)c1OC (centres undefined) | n | n | n | n | n
COc1cc2c(cc1NC(=O)CSc1nccn1C)oc1ccccc12 | n | n | 68 | n | 43
Cc1ccc(C2CC(c3ccccc3)=NN2C(=S)Nc2ccccc2)o1 (centres undefined) | u | n | n | x | n
Cc1ccc(NC(=O)CSc2nc(=O)n(CCCN3CCOCC3)c3c2CCCC3)cc1 | n | x | x | 13.1µM | x
Nc1cc(-c2ccc(Cl)cc2)nn1S(=O)(=O)c1cccc2nsnc12 | u | n | n | x | n
O=C(/C=C/c1ccco1)Nc1ccccn1 | n | 14µM | 43 | n | 36
Cc1cc(OCc2nc(-c3ccncc3)no2)cc(C)c1Cl | n | n | n | u | n
Cc1ccc(Cl)cc1N1CCN(Cc2nnnn2C2CCCCC2)CC1 | u | n | n | u | n
O=C(O)c1cc(N/N=C/c2ccc(-c3ccccc3)cc2)ccc1Cl | n | n | 132 | n | 100
O=C(CSc1nnc(-c2ccc(OC(F)F)cc2)o1)N1CCOCC1 | u | n | 82.4 | n | 21.4
COc1ccc(NC(=S)NC2CCCCC2)cn1 | n | n | n | n | n
CCCCC1=CC2=C(c3ccco3)C(=O)C(C)(OC(=O)c3ccc(OC)cc3)C(=O)C2=CN1CCN1CCOCC1 (centres undefined) | 10µM | n[11.5 µM] | n | u | n
CC(C)(C)c1ccc(NC(=O)COC(=O)C2=COCCO2)cc1 | n | n | n | x | 21
CCCCS/C(N)=N/N=C/c1ccccc1O | n | n | n | x | 32
CCCS/C(N)=N/N=C/c1cc(C)ccc1O | x | n | 145 | n | 42
O=C(Nc1cccnc1)Nc1cc(Cl)cc(Cl)c1 | u | n | n | u | n
COC(=O)N/N=C/c1cn(CCOc2ccccc2)c2ccccc12 | n | n | 78 | n | 46
CC(=NCCCN(C)C)C1=C(O)c2ccccc2C1=O | n | n | n | n | n
CCOC(=O)c1ccc(CNCc2ccccc2)cc1 | n | n | 50.1 | n | 29.5
COc1ccc(C(=O)C[n+]2cccc(Br)c2)cc1 | n | n | n | u | 9.7
O=c1c2ccccc2ncn1CCCOc1ccccc1[N+](=O)[O-] | n | n | 82.5 | n | 25.6
OCC#CCSc1nnc(-c2ccc(Br)cc2)o1 | x | n | n | n | 33
O=C(COc1ccc(Cl)cc1)c1ccc(O)cc1O | n | n | 69 | n | 25
SMILES | Pf growth 96h | LmPK inh | Shiga inhibitor | Pf growth 48h | CHX counter
COc1ccc(NC(=O)COc2ccc3c(C)cc(=O)oc3c2)cc1S(=O)(=O)N1CCCCC1 | n | x | x | n | x
O=C(CC(C(=O)O)c1cccc(Cl)c1Cl)c1ccccc1 (centres undefined) | n | n | n | n | n
CCCCCCCCCCCCCCCCC(C(=O)O)C(O)(CC(=O)O)C(=O)O (centres undefined) | n | x | x | n | x
O=C(Nc1nc2ccc(F)cc2s1)Oc1ccccc1 | n | n | n | n | n
CC1CC(C)CN(C(=O)CCNS(=O)(=O)c2cccs2)C1 (centres undefined) | n | n | n | n | n
Cn1c2cc(S(C)=O)sc2c2cnn(Cc3ccccc3F)c(=O)c21 (centres undefined) | x | x | n | x | n
CCCCc1ccc(Nc2ncnc3nc[nH]c23)cc1 | n | n | n | x | 23
O=C(NCc1cccs1)c1noc2c1CCCC2 | n | n | n | n | 15
O=C(/C=C/c1cnc2ccccc2n1)NC12CC3CC(CC(C3)C1)C2 | u | n | 136 | n | 54
COc1ccccc1-c1nnc(NC(=O)c2ccc3c(c2)OCO3)s1 | n | n | n | n | n
